{"source": "PubChem BioAssay (EPA / NIEHS)", "note": "Active and inactive are the calls of the source. How the source made its calls: active means hit-call score of the fitted dose curve at least 0.9, where 1 is the maximum; inactive means score below 0.9."}
{"test": "BSK_3C_TissueFactor: BioMAP Diversity Plus: 3C Assay for Tissue Factor Biomarker Activity (AID 2282997)", "settings": "BioMAP 3C HUVEC, tissue factor biomarker readout; actives raise or lower the signal", "in_short": "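Tissue factor on primary human umbilical vein endothelium was read by ELISA 24 h after dosing, gain or loss relative to DMSO. Cytotoxicity ran alongside via SRB (0.1%, TCA-fixed, 560 nm).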"}
{"smiles": "CCC(C)c1cc([N+](=O)[O-])cc([N+](=O)[O-])c1OC(=O)OC(C)C", "note": "(stereo unspecified)", "AC50": "9.93 µM (active)"}
{"smiles": "CS(=O)(=O)OCCCCOS(C)(=O)=O", "outcome": "inactive"}
{"smiles": "C=C(C)C(=O)OCCOCCOCCOCCOC(=O)C(=C)C", "outcome": "inactive"}
{"smiles": "CC(=O)Nc1ccc(C(=O)CCl)cc1", "AC50": "9.37 µM (active)"}
{"test": "BSK_3C_uPAR: BioMAP Diversity Plus: 3C Assay for Urokinase-type plasminogen activator receptor (uPAR) Biomarker Activity (AID 2282998)", "settings": "BioMAP 3C HUVEC, uPAR biomarker ELISA; actives raise or lower the signal", "in_short": "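Cell-surface uPAR on HUVEC (3C system) read by ELISA at 24 h post-treatment, with DMSO as baseline and fitting in both directions. Parallel cultures stained with SRB to flag overt cytotoxicity.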"}
{"smiles": "CCC(C)c1cc([N+](=O)[O-])cc([N+](=O)[O-])c1OC(=O)OC(C)C", "note": "(stereo unspecified)", "AC50": "11.3 µM (active)"}
{"smiles": "CS(=O)(=O)OCCCCOS(C)(=O)=O", "outcome": "inactive"}
{"smiles": "C=C(C)C(=O)OCCOCCOCCOCCOC(=O)C(=C)C", "outcome": "inactive"}
{"smiles": "CC(=O)Nc1ccc(C(=O)CCl)cc1", "AC50": "9.48 µM (active)"}
{"test": "BSK_3C_VCAM1: BioMAP Diversity Plus: 3C Assay for Vascular cell adhesion molecule 1 (VCAM1) Biomarker Activity (AID 2282999)", "settings": "BioMAP 3C HUVEC, VCAM1 ELISA, cytokine-stimulated; actives raise or lower the signal", "in_short": "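HUVEC primary cells, 24 h compound exposure; VCAM-1 by ELISA; gain/loss of signal fitted bidirectionally vs DMSO baseline.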"}
{"smiles": "CCC(C)c1cc([N+](=O)[O-])cc([N+](=O)[O-])c1OC(=O)OC(C)C", "note": "(stereo unspecified)", "AC50": "19.4 µM (active)"}
{"smiles": "CS(=O)(=O)OCCCCOS(C)(=O)=O", "outcome": "inactive"}
{"smiles": "C=C(C)C(=O)OCCOCCOCCOCCOC(=O)C(=C)C", "outcome": "inactive"}
{"smiles": "CC(=O)Nc1ccc(C(=O)CCl)cc1", "AC50": "6.27 µM (active)"}
{"test": "BSK_4H_Eotaxin3: BioMAP Diversity Plus: 4H Assay for Eotaxin 3 Biomarker Activity (AID 2283000);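 on outcome: CCL26 protein level quantified by ELISA in parallel with SRB cytotoxicity check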", "settings": "primary human endothelial cells (HUVEC); actives raise or lower the signal", "in_short": "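Human umbilical vein endothelial cells (BSK_4H system) dosed with test chemical; Eotaxin-3 (CCL26) measured by ELISA 24 h after dosing. Bidirectional curve fitting relative to DMSO negative control as baseline.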"}
{"smiles": "CCC(C)c1cc([N+](=O)[O-])cc([N+](=O)[O-])c1OC(=O)OC(C)C", "note": "(stereo unspecified)", "AC50": "8.5 µM (active)"}
{"smiles": "CS(=O)(=O)OCCCCOS(C)(=O)=O", "outcome": "inactive"}
{"smiles": "C=C(C)C(=O)OCCOCCOCCOCCOC(=O)C(=C)C", "outcome": "inactive"}
{"smiles": "CC(=O)Nc1ccc(C(=O)CCl)cc1", "AC50": "6.53 µM (active)"}
